Screening results from PubChem.
This is a sample that favours compounds with a hit; in the whole collection about 11% have one here.
HEK cytotox: HEK 293 cell cytotoxicity | HEK 293 viability, ATP luminescence (CellTiter-Glo), 48-72 h | Potency, µM (titrated, usually from 115 µM), for inactives: top-dose activity change, negative = cytotoxicity, hits mostly inhibitors | hit rate 6.6% among 94,000; also: nearly all actives have a fitted effect of over 60% in size
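qHTS cytotoxicity; HEK 293, 250 cells/well; compound pinned; 48 or 72 hr, 37 degree Celsius, 5% CO2, 95% humidity; CellTiter-Glo, 10 min RT; luminescence (ATP).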
NIH3T3 tox: cytotoxic compounds in NIH 3T3 cells; NIH 3T3 viability, CellTiter-Glo ATP luminescence, 48-72 h; hit rate 4.3% among 94,000; AID 1345082; Potency, µM (titrated, usually from 96.7 µM), for the others: top-dose activity change, negative = cytotoxicity, usual class: inhibitors; also: nearly all actives have a fitted effect of over 55% in size
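Luminescent ATP readout (CellTiter-Glo, 10 min RT) after 48 or 72 hr compound exposure of NIH 3T3 cells seeded at 400 cells/well in 1536-well format; quantitative HTS.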
hNpr1 antagonist: antagonists of human natriuretic peptide receptor Npr1; P16066; HEK293 hNpr1 GloSensor cGMP, ANP-stimulated luminescence; Potency, µM (series often up to 46.3 µM), without a hit: top-dose activity change, negative = inhibition, most hits filed as inhibitors; hit rate 1.6% among 76,000; calls by dose curve; also: nearly all actives have a fitted effect of over 60% in size
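HEK293 cells stably expressing human Npr1 and cGMP GloSensor pGS-40F, loaded 2 h with 2% GloSensor reagent, given compound 30 min at room temperature. Luminescence read before and 20 min after 0.1 nM hNppA.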
Luciferase inh: inhibitors of firefly (Photinus pyralis) luciferase | P08659 | purified P. pyralis luciferase, luminescence, biochemical | Potency, µM (top dose mostly 115 µM), hits mostly inhibitors | hit rate 2.5% among 76,000 | AID 1347043; also: nearly all actives have a fitted effect of over 65% in size
Target sequence (P08659 whole entry, looked up): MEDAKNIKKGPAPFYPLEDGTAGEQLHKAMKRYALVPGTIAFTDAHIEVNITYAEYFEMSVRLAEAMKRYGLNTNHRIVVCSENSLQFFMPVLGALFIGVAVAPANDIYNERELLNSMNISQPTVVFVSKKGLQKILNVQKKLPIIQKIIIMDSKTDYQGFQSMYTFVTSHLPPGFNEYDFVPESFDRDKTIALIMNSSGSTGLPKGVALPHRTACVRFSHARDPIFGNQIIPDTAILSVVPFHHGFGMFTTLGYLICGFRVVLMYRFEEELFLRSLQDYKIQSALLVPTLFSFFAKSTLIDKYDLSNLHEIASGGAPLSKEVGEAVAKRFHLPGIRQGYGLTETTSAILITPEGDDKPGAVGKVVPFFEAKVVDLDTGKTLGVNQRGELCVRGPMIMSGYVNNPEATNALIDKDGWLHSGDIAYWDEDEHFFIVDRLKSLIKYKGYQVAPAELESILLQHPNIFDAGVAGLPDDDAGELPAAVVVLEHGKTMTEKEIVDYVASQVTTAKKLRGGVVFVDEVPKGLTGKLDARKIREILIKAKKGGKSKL
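Purified P. pyralis luciferase (10nM final) in 50mM Tris acetate pH 7.5, 10mM Mg acetate, 0.01% Tween-20, 0.05% BSA with 10uM D-luciferin and 10uM ATP. Compounds titrated qHTS. Luminescence imaged on CCD.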
Numbers without * were called inactive; i = inactive; u = inconclusive; x = not tested or not shown; ! = not confirmed by another sample; [ ] = another dose, or the depositor's remark. Unless noted, calls follow the shape of the dose curve; as a rule, active = well fitted curve in the direction sought with a large enough effect; inconclusive = small, poorly fitted or top-dose-only effect, or another doubt; inactive = no such curve, though single readings can be large; an effect the other way counts as inactive or inconclusive. % is scaled to controls: 0 for no effect and ±100 for the full control effect; potency is read from the fitted curve at half-maximal effect.

SMILES	HEK cytotox	NIH3T3 tox	hNpr1 antagonist	Luciferase inh
CC1CCN([C@@H]2[C@H](O)[C@H](CO)O[C@@H]2CNC(=O)Nc2cccc(Cl)c2)CC1	u	-31.3%[174 µM]	-7.0%[70.6 µM]	i
Cc1cc(C)c(CNC(=O)c2nc(-c3ccnn3C)cc3c2ccn3C(C)C)c(=O)[nH]1	u	89.1µM*	-0.7%[70.6 µM]	i
C#CCNC(=O)c1cc(-c2cccc(C(F)(F)F)c2)c2cccn2n1	u	50.1µM*	x	x
COc1ccc(F)cc1-c1cccc(C(=O)O)c1	-3.6%[172 µM]	-9.8%[138 µM]	x	x
COc1cccc(C(=O)N(C)C(C)c2cccs2)c1 (centres undefined)	-18.9%[172 µM]	-20.1%[138 µM]	-7.4%[70.6 µM]	i
COc1ccc(N2CC(c3noc(-c4ccccc4F)n3)CC2=O)cc1OC (centres undefined)	-3.1%	-15.0%	0.0%	i
CN1CCC(C(=O)N2Cc3ccccc3CC3(CCCN(Cc4ccncc4)C3)C2)CC1 (centres undefined)	-23.7%	-15.2%	x	x
Cc1ccc(C(=O)NC2CCN(c3cc(-c4ccc(F)cc4)[nH]n3)C2)cc1 (centres undefined)	u	u	-14.6%	i
Cn1c2c(c3ccccc31)CN(C(=O)Nc1cccc(Br)c1)CC2	u	31.6µM*	-9.2%	u
COCCNC(=O)C1CCCCN1Cc1ccc(-c2ccccc2OC)cc1 (centres undefined)	44.7µM*!	u	x	x
COc1ccccc1-c1ncc(CNc2ncncn2)s1	u	-29.8%	-1.4%	i
Cc1ccc(C2Cn3nnc(C(=O)NC4CCCCCC4)c3CO2)cc1 (centres undefined)	u	u	-25.4%	i
O=C(NCc1ccccc1Cl)C1CCN(C(=O)c2ccc(-c3cncnc3)cc2)CC1	u	-27.6%	x	x
COc1ccc(Nc2ccnc(N3CCN([S+](=O)([O-])c4ccc(C)cc4)CC3)n2)cc1	-27.9%	u	x	x
COCC[C@]1(O)CCN(Cc2cc(F)ccc2-n2cccn2)C[C@H]1C	u	1.6%	-14.2%	i
COc1cc(CNC(=O)c2cc(-c3cccc(N(C)C)c3)cc3ncn(C)c23)ccn1	70.8µM*	u	4.0%[70.6 µM]	u
O=C(c1ccncc1)N1CCC2(CC1)CC(c1cccc(C(F)(F)F)c1)=NO2	89.1µM*	-23.0%	x	x
CC(=O)N1Cc2ccccc2CC2(CCCN2C)C1 (centres undefined)	5.0%[172 µM]	3.5%[138 µM]	x	x
Cc1ccc(-c2nnc(C3CN(C(=O)c4n[nH]c5ccccc45)CC34CCOCC4)o2)cc1 (centres undefined)	u	-29.3%	4.1%	i
COc1ccc(Cn2c(=O)c(C(=O)N3CCN(C(C)=O)CC3)nc3cccnc32)cc1	2.2%	-6.3%	x	x
COc1ccccc1CN1CCN(C(=O)c2ccc3c(c2)C(O)CCCCCN3C)CC1 (centres undefined)	50.1µM*	u	-22.1%	i
Cc1cc(C)c(CNC(=O)c2nc(-c3cccc(O)c3)cc3c2ccn3C(C)C)c(=O)[nH]1	u	u	-15.2%[70.6 µM]	i
O=C(COc1ccccc1)NCCn1cccc1-c1nc(-c2ccc3c(c2)OCO3)no1	-2.7%	2.3%	-17.5%	u
Cc1cc(F)ccc1OC1CN(C(=O)c2ccccc2)C1	u	u	-13.2%[70.6 µM]	17.8µM*
COc1ccc(CNC(=O)C[C@@H]2CCNC[C@@H]2Cc2cc(-c3ccc(OC)cc3)on2)cc1	39.8µM*	u	-12.9%	i
SMILES	HEK cytotox	NIH3T3 tox	hNpr1 antagonist	Luciferase inh
COc1ccc(-c2cc(C(=O)NCCc3ccccc3F)c3cnn(C)c3n2)cc1	31.6µM*	u	x	x
COc1ccccc1Nc1ccnc(N2CCCC(C(=O)NCc3cccc(Cl)c3)C2)n1 (centres undefined)	u	12.6µM*	x	x
O=C(NCc1ccc(C(F)(F)F)cc1)c1nc2cccnc2n(Cc2ccccc2)c1=O	u	-19.2%	x	x
COc1cccc(-c2cc3c(ccn3CC3CCN(C)CC3)c(N3CCOCC3)n2)c1	63.1µM*	25.1µM*	-0.4%[70.6 µM]	i
COc1cccc(S(=O)(=O)NCC2Cn3cccc3C(=O)N2C)c1 (centres undefined)	-8.2%	-15.9%	0.6%	i
CC1Oc2ccc(NC(=O)c3ccccc3Cl)cc2CN(Cc2ccc3c(c2)OCO3)C1=O (centres undefined)	u	u	-23.9%	i
COCCCNC(=O)C1CCCN1Cc1cccc(-c2ccc(C)c(Cl)c2)c1 (centres undefined)	u	39.8µM*	x	x
CC(c1cccs1)N(C)C(=O)c1cccc(Cl)c1 (centres undefined)	100µM*	-20.7%[138 µM]	-1.8%[70.6 µM]	i
Clc1ccccc1C1(c2ccnc(NCCc3cccnc3)n2)CCNCC1	u	u	-3.5%	i
O=C(Cc1ccc(Cl)cc1)N1CCC(c2n[nH]c(=O)n2-c2ccccc2)CC1	-1.9%	31.6µM*	10.4%	i
COc1ccc(C(=O)N2C[C@@H]3C[C@H](C2)c2c(NC(=O)Nc4ccccc4)ccc(=O)n2C3)cc1	10µM*	i	-1.7%	i
COc1ccccc1C(=O)NC1CCN(Cc2cccc(-c3ccccc3OC)c2)CC1	44.7µM*	u	x	x
Cc1ccc(-c2cccc(CN3CCCC3C(=O)NC3CCCC3)c2)cc1Cl (centres undefined)	35.5µM*	u	x	x
CNC(=O)c1cc(C)nc2onc(C3CCCN3C(=O)C3CC3)c12 (centres undefined)	-15.7%	-27.5%	x	x
CC(C)c1noc(C2Cc3ccccc3N2C(=O)CCn2cnnn2)n1 (centres undefined)	6.2%	2.7%	-1.8%	i
COc1ccc(-n2nc3n(c2=O)CCN(Cc2ccc(C#N)cc2)C3)cc1	-19.8%	-22.3%	x	x
COc1cccc(CCC2CCCN(C(=O)c3ccoc3C)C2)c1 (centres undefined)	31.6µM*	u	-1.7%	i
COc1cccc(CN2CC(O)CN(C(=O)c3cccc(C(F)(F)F)c3)CC2=O)c1OC (centres undefined)	u	-21.2%	x	x
CC(C)(C)c1nnc2ccc(C(=O)N3CCOCC3)cn12	-3.1%[172 µM]	-16.5%[138 µM]	x	x
Cc1noc(C)c1Cn1cc2c3c(cccc31)[C@H](CC(C)C)N[C@H](C(=O)NCc1ccco1)C2	u	20µM*	-17.8%	i
CCS[C@H]1CCN2C(=O)c3cc(-c4ccc(F)cc4F)ccc3NC(=O)[C@H]12	56.2µM*	u	u	i
